A short description of assay [1]: qHTS assay to identify small molecule agonists of the RXR signaling pathway - cell viability counter screen (AID 1159529). Note: nearly all actives have a fitted effect of over 50% in size. Note: potency is the fitted concentration of half-maximal effect. To be noted: RXR-alpha-bla HEK293T viability, CellTiter-Glo, 16 h; series mostly up to 76.8 µM. Put shortly:
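RXR-alpha-UAS-bla HEK 293T cells in medium with 2% charcoal-stripped FBS were preincubated 5 hr, then exposed to compounds for 16 hr at 37 C. Viability was read as CellTiter-Glo luminescence after 30 min at room temperature.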

Assay [2] can be described thus: qHTS assay to identify small molecule antagonists of the estrogen related receptor (ERR) signaling pathway from Tox21 library - cell viability counter screen (AID 1224834). Note: nearly all actives have a fitted effect of over 30% in size. Note: potency is the fitted concentration of half-maximal effect. The note with it: ERR reporter cells viability, CellTiter-Fluor, 17.5 h; series mostly up to 92.4 µM. A digest of the protocol: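 Compounds in DMSO were pinned onto ERR cells that had been incubated for 6 h, and the plates were held at 37 C for 17.5 h. CellTiter-Fluor reagent was then added and fluorescence was measured after 30 min.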
A general note: qHTS replaces the single test concentration by a dilution series.

Assay [3] concerns the target Luciferin 4-monooxygenase (Photinus pyralis) (UniProt P08659). The experiment in a line: qHTS assay to identify small molecule inhibitors of firefly luciferase (AID 1224835). Note: nearly all actives have a fitted effect of over 25% in size. Note: potency is the fitted concentration of half-maximal effect. To be noted: purified P. pyralis luciferase, luminescence inhibition; series mostly up to 115 µM. A digest of the protocol:
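Inhibition of purified Photinus luciferase is measured by luminescence. Substrate levels (D-luciferin, ATP) sit at their KM values. Each compound is tested in a concentration series.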

Assay [4] is described as follows: qHTS assay to identify small molecule agonists of the constitutive androstane receptor (CAR) signaling pathway - cell viability counter screen (AID 1224836). Note: nearly all actives have a fitted effect of over 45% in size. The note with it: HepG2-CYP2B6-hCAR viability, CellTiter-Fluor, 23 h, PK11195 added to every well; series mostly up to 92.4 µM. Put shortly: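 HepG2 cells stably carrying hCAR and a CYP2B6-2.2kb reporter were plated 4 h, then given compounds at 15 concentrations plus PK11195 (final 0.75 uM). After 23 h at 37 C, viability was read by CellTiter-Fluor fluorescence.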

A short description of assay [5]: qHTS assay to identify small molecule antagonists of the constitutive androstane receptor (CAR) signaling pathway - cell viability counter screen (AID 1224837). Note: nearly all actives have a fitted effect of over 45% in size. To be noted: HepG2-CYP2B6-hCAR viability, CellTiter-Fluor, 23 h, co-treated with 50 nM CITCO; series mostly up to 92.4 µM. Put shortly:
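Cells are seeded, rested 4 hr at 37 C/5% CO2, dosed with compound (15-point series) and 50 nM CITCO, incubated a further 23 hr, and then CellTiter-Fluor reagent is added before fluorescence is read. The line is HepG2 with stable hCAR and CYP2B6-2.2kb.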

The target in assay [6] is Nuclear receptor subfamily 1 group I member 3 (Homo sapiens) (UniProt Q14994). Nature of the assay: qHTS assay to identify small molecule antagonists of the constitutive androstane receptor (CAR) signaling pathway (AID 1224838). Note: nearly all actives have a fitted effect of over 40% in size. To be noted: HepG2-CYP2B6-hCAR luciferase, CITCO-stimulated, 24 h; series mostly up to 92.4 µM. A digest of the protocol: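 Luminescence from a CYP2B6-2.2kb promoter reporter in hCAR-expressing HepG2 cells reflects CAR signaling. Cells received compounds at 15 concentrations and 50 nM CITCO (final), then incubated 24 h at 37 C/5% CO2.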
Chain of Nuclear receptor subfamily 1 group I member 3 (Homo sapiens) (Q14994 whole entry, looked up): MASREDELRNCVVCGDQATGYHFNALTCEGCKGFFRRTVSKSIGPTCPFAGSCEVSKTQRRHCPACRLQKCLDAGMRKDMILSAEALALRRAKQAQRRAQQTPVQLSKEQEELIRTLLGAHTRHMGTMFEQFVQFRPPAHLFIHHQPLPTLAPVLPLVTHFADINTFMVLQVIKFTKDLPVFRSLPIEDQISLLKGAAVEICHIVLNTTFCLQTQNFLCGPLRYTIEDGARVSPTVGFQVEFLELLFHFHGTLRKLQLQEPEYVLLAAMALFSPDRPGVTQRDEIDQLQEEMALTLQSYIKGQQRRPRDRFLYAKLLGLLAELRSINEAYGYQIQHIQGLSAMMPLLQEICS

Assay [7] shares this target. Nature of the assay: qHTS assay to identify small molecule agonists of the constitutive androstane receptor (CAR) signaling pathway (AID 1224839). Note: nearly all actives have a fitted effect of over 15% in size. Note: potency is the fitted concentration of half-maximal effect. The note with it: HepG2 hCAR CYP2B6-luciferase, agonist mode, 24 h; series mostly up to 92.4 µM. A digest of the protocol: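 HepG2 cells stably expressing hCAR and a CYP2B6-2.2kb luciferase reporter were treated with compounds at 15 concentrations plus 0.75 uM PK11195 (final) for 24 h at 37 C; luminescence was read after ONE-Glo addition.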

A short description of assay [8]: qHTS assay to identify small molecule antagonists of the estrogen related receptor signaling pathway with the pleiotropic PPARgamma coactivator (PGC) from Tox21 10K library - cell viability counter screen (AID 1224840; active = well fitted cell-killing curve with a large enough effect in the repeat runs, not every such curve was filed as active; note: nearly all actives have a fitted effect of over 40% in size; note: potency is the fitted concentration of half-maximal effect). To be noted: PGC/ERR reporter cells viability, CellTiter-Fluor, 17.5 h; series mostly up to 92.4 µM. A digest of the protocol: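 Cell viability is measured by CellTiter-Fluor fluorescence in PGC/ERR cells that receive compounds after a 6-hour attachment period and are then incubated 17.5 hours at 37 C.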

Assay [9] is described as follows: qHTS assay to identify small molecule antagonists of the estrogen related receptor signaling pathway with the pleiotropic PPARgamma coactivator (PGC) from Tox21 10K library (AID 1224841; call rule not given here; note: actives are mostly falling curves and most rising ones were filed inactive; nearly all actives have a fitted effect of over 50% in size). To be noted: PGC/ERR reporter cell line, ONE-Glo luciferase, 18 h; series mostly up to 92.4 µM. A digest of the protocol: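 Cells stably carrying the PGC/ERR reporter, seeded at 2,000 per well, received pin-transferred compounds 6 h post-plating. Exposure lasted 18 h at 37 C. Signal: One-Glo luminescence.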

A short description of assay [10]: qHTS assay to identify small molecule agonists of the estrogen related receptor signaling pathway with the pleiotropic PPARgamma coactivator (PGC) from Tox21 10K library (AID 1224842). Note: nearly all actives have a fitted effect of over 15% in size. To be noted: PGC/ERR reporter cell line, luciferase ONE-Glo, 18 h; series mostly up to 92.4 µM. A digest of the protocol: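 Luminescence from One-Glo (30 min, room temperature) measured after PGC/ERR cells had 18 h at 37 C with pinned compound (23 nL in DMSO). Cells had been seeded at 2,000 per well and pre-incubated 6 h.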

Assay [11] has as its target Thyrotropin receptor (Homo sapiens) (UniProt P16473). The experiment in a line: qHTS assay to identify small molecule agonists of the thyroid stimulating hormone receptor (TSHR) signaling pathway (AID 1224843; calls by dose curve; note: nearly all actives have a fitted effect of over 45% in size). To be noted: TSHR-HEK293 cells, cAMP HTRF, agonist mode, 30 min; series mostly up to 92.4 µM. A digest of the protocol:
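Agonist activity read as cAMP rise via d2/cryptate HTRF competition, 1 h room-temperature detection, in HEK293 cells expressing TSHR. Fifteen-point titrations, each run in triplicate, with a 30 min room-temperature incubation beforehand.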

Assay [12] in a line: qHTS assay to identify small molecule agonists of the retinoic acid receptor (RAR) signaling pathway (AID 1159553). Note: potency is the fitted concentration of half-maximal effect. The note with it: C3RL4 RARE luciferase reporter, agonist, 6 h; activation: at 73.3 µM (top of the series) unless noted. Put shortly:
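Quantitative high-throughput format: the Tox21 10K library was tested on C3RL4 RARE-luciferase cells for 6 hr at 37 C and 5% CO2, with luminescence measured after a 30 min room-temperature reagent step.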

Assay [13] is described as follows: qHTS assay to identify small molecule antagonists of the estrogen related receptor signaling pathway with the pleiotropic PPARgamma coactivator (PGC) cell viability counter screen (AID 1224822). To be noted: ERR/PGC reporter cell line viability counter screen; series mostly up to 46.1 µM. Put shortly:
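Cytotoxicity in the PGC/ERR cell line is assessed with CellTiter-Fluor, read as fluorescence intensity 30 min after reagent addition, following 17.5 h compound treatment at 37 C.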

Assay [14] in a line: qHTS assay to identify small molecule antagonists of the retinoic acid receptor (RAR) signaling pathway (AID 1159552; note: nearly all actives have a fitted effect of over 50% in size; note: potency is the fitted concentration of half-maximal effect). The note with it: C3RL4 RARE luciferase reporter, retinol-stimulated, 6 h; series mostly up to 92.4 µM. A digest of the protocol: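 RARE-luc C3RL4 cells; cpds + 1 uM (final) retinol, 6 hr, 37 C/5% CO2; luciferase reagent, 30 min RT, luminescence readout. Inhibitors of retinol-driven signal scored.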

Assay [15] in a line: qHTS assay to identify small molecule antagonists of the estrogen related receptor (ERR) signaling pathway - cell viability counter screen (AID 1224818). The note with it: ERR reporter cell line viability counter screen; series mostly up to 46.1 µM. A digest of the protocol: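 Quantitative high-throughput viability counter screen in ERR cells. Compounds (DMSO) incubated 17.5 h at 37 C; read-out was CellTiter-Fluor fluorescence.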

Several values for one entry are separate records, joined by “and”; a condition that tells them apart may be missing. Equal values may be shown once. Inconclusive results are not listed. The source holds several records for some structures; these can differ, active in one and inactive in another. Activity calls are given as the source filed them. Unless noted, calls come from the whole dose curve; as a rule, active = well fitted curve in the direction sought with a large enough effect in the repeat runs; inconclusive = weak or mixed curves; inactive = no such curve, though single readings can be large; an effect the other way counts as inactive or inconclusive.
% is set by controls: 0 for no effect and ±100 for the full control effect.

Chain of Thyrotropin receptor (Homo sapiens) (P16473 whole entry, looked up): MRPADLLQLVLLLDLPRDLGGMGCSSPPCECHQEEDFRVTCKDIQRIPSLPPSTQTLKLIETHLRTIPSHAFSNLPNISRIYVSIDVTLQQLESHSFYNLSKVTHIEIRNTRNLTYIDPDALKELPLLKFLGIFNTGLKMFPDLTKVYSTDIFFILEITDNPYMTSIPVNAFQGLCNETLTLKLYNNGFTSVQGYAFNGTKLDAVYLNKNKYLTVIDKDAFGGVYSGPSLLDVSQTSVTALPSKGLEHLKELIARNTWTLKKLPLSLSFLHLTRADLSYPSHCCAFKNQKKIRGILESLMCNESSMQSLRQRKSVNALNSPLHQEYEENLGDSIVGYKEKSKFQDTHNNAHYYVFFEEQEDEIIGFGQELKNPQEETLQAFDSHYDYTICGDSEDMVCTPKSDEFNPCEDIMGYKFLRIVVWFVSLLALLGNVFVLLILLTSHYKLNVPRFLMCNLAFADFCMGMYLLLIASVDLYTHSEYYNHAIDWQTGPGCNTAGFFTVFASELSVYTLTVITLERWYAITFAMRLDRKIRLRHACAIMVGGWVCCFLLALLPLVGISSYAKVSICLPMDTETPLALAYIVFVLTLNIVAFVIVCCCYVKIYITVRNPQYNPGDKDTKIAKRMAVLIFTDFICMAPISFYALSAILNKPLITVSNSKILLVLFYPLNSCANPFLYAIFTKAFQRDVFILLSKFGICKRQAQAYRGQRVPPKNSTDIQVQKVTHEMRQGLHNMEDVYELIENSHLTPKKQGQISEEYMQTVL
Chain of Luciferin 4-monooxygenase (Photinus pyralis) (P08659 whole entry, looked up): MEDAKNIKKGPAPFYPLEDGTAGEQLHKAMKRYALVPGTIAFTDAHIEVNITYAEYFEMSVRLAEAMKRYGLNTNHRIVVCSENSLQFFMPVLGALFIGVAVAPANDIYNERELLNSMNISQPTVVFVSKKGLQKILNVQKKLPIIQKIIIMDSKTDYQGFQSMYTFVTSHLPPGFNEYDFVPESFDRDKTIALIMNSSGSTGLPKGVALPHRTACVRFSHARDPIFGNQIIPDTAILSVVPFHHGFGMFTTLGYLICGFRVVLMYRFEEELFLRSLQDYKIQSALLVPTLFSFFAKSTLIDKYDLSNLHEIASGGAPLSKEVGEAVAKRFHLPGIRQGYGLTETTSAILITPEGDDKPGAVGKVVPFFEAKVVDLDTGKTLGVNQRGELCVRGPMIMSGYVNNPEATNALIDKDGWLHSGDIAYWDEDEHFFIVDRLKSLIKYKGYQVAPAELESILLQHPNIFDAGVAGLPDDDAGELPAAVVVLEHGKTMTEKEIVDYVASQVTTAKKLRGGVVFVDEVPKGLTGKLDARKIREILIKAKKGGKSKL

As for `O=[N+]([O-])c1cc(C(F)(F)F)ccc1Cl`, the Potency entry in [1], in assay [2], in assay [3], in assay [4], in assay [5] and in [6] was “inactive” throughout. In addition, the Potency result in [7], in assay [8], in assay [9], in assay [10] and in assay [11] was “inactive” in each case.

Consider `O=c1c(O)c(-c2ccc(O)c(O)c2)oc2cc(O)cc(O)c12`, for which the Potency entry in assay [1], in assay [13], in assay [4], in assay [6] and in assay [11] was “inactive” each time. Further, the Potency was 61.2 µM (active) in assay [12]; 43.6 µM (active) and 27.3 µM (active) and inactive in [2]; 35.9 µM (active) [middle of 4 runs] in assay [3]; 54.5 µM (active) and inactive in assay [7]; “inactive and 24.3 µM (active)” in assay [8].

As to `COc1ccc([C@@H]2CC(=O)c3c(O)cc(O[C@@H]4O[C@H](CO[C@@H]5O[C@@H](C)[C@H](O)[C@@H](O)[C@H]5O)[C@@H](O)[C@H](O)[C@H]4O)cc3O2)cc1OC`, the Potency result in [1], in [14], in [12], in assay [2], in assay [4] and in assay [5] was “inactive” throughout. The Potency entry in [6], in assay [7], in assay [8] and in assay [11] was “inactive” each time.

Turning to `Cc1ccc(C)c(S(=O)(=O)O)c1`, the Potency result in [1], in assay [14], in assay [12], in [2], in assay [3] and in [4] was “inactive” each time. The Potency result in assay [5], in [6], in assay [7], in assay [8] and in assay [11] was “inactive” each time.

On to `O=C(c1ccccc1)c1ccc(O)c(O)c1O`, for which the Potency entry in assay [1], in assay [14], in [4], in [5], in assay [8] and in assay [9] was “inactive” each time. Further, the Potency entry in assay [10] and in assay [11] was “inactive” in each case. Besides, the Potency in assay [2] is 49 µM (active).

Turning to `N#CCC(=O)O`, the Potency result in [1], in [14], in assay [12], in assay [2], in assay [3] and in assay [4] was “inactive” throughout. In addition, the Potency result in assay [5], in [6], in assay [8], in assay [9], in assay [10] and in assay [11] was “inactive” in each case.

As to `C=C(CC(=O)O)C(=O)O`, the Potency entry in assay [1], in [14], in assay [12], in [2], in [3] and in [8] was “inactive” throughout. In addition, in assay [11], the Potency entry was “inactive”.

Turning to `CC1=CC(=O)CC(C)(C)C1`, the Potency in assay [1] is 25.3 µM (active) and inactive; in assay [14], 4.99 µM (active) and inactive; in assay [2] it was 22.3 µM (active) and inactive; in [3], 36.6 µM (active) and inactive; in [8] it was 28.1 µM (active) and inactive. The Potency entry in assay [12], in assay [9], in [10] and in assay [11] was “inactive” in each case.

In the case of `Clc1cccc(Cl)c1NC1=NCCN1`, the Potency result in [1], in assay [13], in [2], in assay [4], in [5] and in assay [6] was “inactive” in each case. Further, the Potency result in assay [7], in assay [8] and in assay [11] was “inactive” each time. In assay [15], the molecule was called inactive.

Take `CC(=O)OCc1ccc2c(c1)OCO2`: the Potency entry in [1], in assay [2], in [3], in assay [4], in assay [5] and in [6] was “inactive” each time. Also, the Potency result in assay [7], in assay [8], in assay [9], in [10] and in assay [11] was “inactive” each time.

Turning to `CCCCCCCC(=O)O`, the Potency entry in [1], in assay [2], in assay [3], in [4], in assay [5] and in assay [6] was “inactive” in each case. Further, the Potency result in [7] and in [8] was “inactive” in each case.

For `NC1CCCCC1N` (stereo not drawn), the Potency entry in assay [1], in assay [14], in assay [12], in [2], in assay [4] and in assay [5] was “inactive” each time. The Potency result in [6], in assay [7], in assay [8], in assay [9], in assay [10] and in assay [11] was “inactive” in each case.

On to `CC[N+](CC)(CC(=O)Nc1c(C)cccc1C)Cc1ccccc1`, for which the Potency result in assay [1], in assay [2], in [3], in [4], in [5] and in [8] was “inactive” throughout. Also, in [11], the Potency result was “inactive”.

As to `CCN(CC)CCNC(=O)c1ccc(N)cc1`, the Potency result in assay [1], in assay [13], in assay [2], in assay [3], in assay [4] and in [5] was “inactive” throughout. The Potency result in assay [8] and in [11] was “inactive” in each case. Also, the molecule was classed as inactive in assay [15].

Regarding `NC(N)=S`, the Potency result in [1], in assay [2], in assay [3], in assay [4], in assay [5] and in assay [6] was “inactive” in each case. Further, the Potency entry in assay [7], in [8] and in assay [11] was “inactive” throughout.

Consider `OCc1ccc(Cl)cc1Cl`, for which the Potency result in assay [1], in assay [14], in assay [2], in assay [3], in [4] and in [5] was “inactive” in each case. Moreover, the Potency entry in assay [6], in [7] and in [8] was “inactive” throughout.

For `CCCCC(CC)COC(=O)c1ccc(C(=O)OCC(CC)CCCC)cc1` (stereo not drawn), the Potency entry in [1], in assay [14], in assay [12], in assay [2], in assay [3] and in assay [4] was “inactive” in each case. Moreover, the Potency entry in assay [5], in assay [8], in [9] and in [10] was “inactive” each time.

As to `C=C(C)CC(C)(C)C`, the Potency result in assay [1], in [14], in assay [12], in assay [2], in assay [3] and in assay [4] was “inactive” in each case. In addition, the Potency entry in assay [5], in [8] and in [11] was “inactive” in each case.

The values are drawn from PubChem BioAssay (Tox21).
